{"source": "PubChem BioAssay (Tox21)", "note": "The source made the active and inactive calls. Entries that show only a call come without a potency. Calls follow the shape of the dose curve; as a rule, active = well fitted curve in the direction sought with a large enough effect in the repeat runs; inconclusive = weak or mixed curves; inactive = flat fitted curve, though single readings scatter. Potency is read from the fitted curve at half-maximal effect; tags tell the direction and shape of the fitted curve or compound fluorescence and quenching.", "data": [{"assay": "qHTS assay to test for compound auto fluorescence at 535 nm (green) in HepG2 cell free culture (AID 720686)", "conditions": "Cell-free medium, green autofluorescence 485/535 nm; series mostly up to 91.3 µM", "source_text": "U.S. Tox21 Program National Center for Advancing Translational Sciences [NCATS] NIH Chemical Genomics Center [NCGC] U.S. Environmental Protection Agency [EPA] National Institutes of Environmental Health Sciences [NIEHS] National Toxicology Program [NTP] U.S. Food and Drug Administration [FDA] Tox21 Assay Overview: Compound auto fluorescence often interferes with screening of the compound library against various biological targets and signaling pathways. Some of these compounds may have fluorophoric properties. Such properties may interfere with the assay outputs resulting in false positives and/or negatives. To decrease such complications and ensure the compound activities are relevant in terms of biological response, the Tox21 10K compound library was screened for auto fluorescence. From the fluorophores used as reporter signals in our screening assays, the auto fluorescence equivalencies of compounds against three fluorophores have been evaluated: Triamterene, Fluorescein and Rose Bengal sodium for blue, green and red fluorescence, respectively. The fluorescence intensities were measured using Excitation/Emission wavelengths at 405/460nm, 485/535nm and 540/590nm for blue, green and red labels, respectively. This assay includes the green fluorescence data.\nTox21 Assay Protocol Summary: 5 uL of culture medium (MEM containing 10% FBS) per well was dispensed into black wall/clear bottom 1536-well plates using a Multidrop Combi Dispenser (ThermoFisher Scientific, Waltham, MA). After 23 nL compound or DMSO vehicle was transferred into assay plate by a pintool work station (Kalypsys, San Diego, CA), fluorescence intensities in the assay plates were measured by an Envision (PerkinElmer, Shelton, CT) plate reader using three labels for measuring blue, green and red fluorescence at […] 460, 535 and 590nm respectively.", "values": [{"molecule": "C/C=C/C(=O)N(CC)c1ccccc1C", "Potency": "inactive"}, {"molecule": "NC[C@H](O)c1ccc(O)c(O)c1", "Potency": "inactive"}, {"molecule": "CC/C=C\\C/C=C\\C/C=C\\CCCCCCCC(=O)O", "Potency": "inactive"}, {"molecule": "Cc1ccc([N+](=O)[O-])c(C)c1", "Potency": "inactive"}, {"molecule": "FC(F)(F)C(Cl)Br", "note": "(stereo not given)", "Potency": "inactive"}, {"molecule": "CC(=O)Oc1ccc(C(c2ccc(OC(C)=O)cc2)c2ccccn2)cc1", "Potency": "inactive"}, {"molecule": "c1ccc2c(c1)ccc1cc3c(ccc4ccccc43)cc12", "Potency": "inactive"}, {"molecule": "CC(=O)Oc1c(C)c(C)c2c(c1C)CC[C@@](C)(CCC[C@H](C)CCC[C@H](C)CCCC(C)C)O2", "Potency": "inactive"}, {"molecule": "c1ccc2ncccc2c1", "Potency": "inactive"}, {"molecule": "Nc1ccc2c(c1)C(=O)c1ccccc1C2=O", "Potency": "inactive"}, {"molecule": "Brc1nc2ccccc2s1", "Potency": "inactive"}, {"molecule": "C=C[C@@]1(C)CC(=O)[C@]2(O)[C@@]3(C)[C@@H](O)CCC(C)(C)[C@@H]3[C@H](O)[C@H](OC(C)=O)[C@@]2(C)O1", "Potency": "inactive"}, {"molecule": "Cc1ccc(S(=O)(=O)O)cc1C", "Potency": "inactive"}, {"molecule": "Cc1ccc(C(C)(C)C)cc1", "Potency": "inactive"}, {"molecule": "CC(=O)Nc1ccc2c(c1)Cc1cc(NC(C)=O)ccc1-2", "Potency": "inactive"}, {"molecule": "CCCCCC=O", "Potency": "inactive"}, {"molecule": "Oc1c(Cl)ccc(Cl)c1Cl", "Potency": "inactive"}, {"molecule": "CCCOCCO", "Potency": "inactive"}, {"molecule": "COC(=O)c1ccc(C)cc1", "Potency": "inactive"}, {"molecule": "COCCOCCOCCO", "Potency": "inactive"}, {"molecule": "CCCCCCCCCCCCO", "Potency": "inactive"}, {"molecule": "CC(C)[C@@H]1CC[C@@H](C)CC1=O", "Potency": "inactive"}, {"molecule": "CCCN1C=CN(C)C1", "Potency": "inactive"}, {"molecule": "OC[C@H]1O[C@@H]2O[C@H]3[C@H](O)[C@@H](O)[C@@H](O[C@H]4[C@H](O)[C@@H](O)[C@@H](O[C@H]5[C@H](O)[C@@H](O)[C@@H](O[C@H]6[C@H](O)[C@@H](O)[C@@H](O[C@H]7[C@H](O)[C@@H](O)[C@@H](O[C@H]1[C@H](O)[C@H]2O)O[C@@H]7CO)O[C@@H]6CO)O[C@@H]5CO)O[C@@H]4CO)O[C@@H]3CO", "Potency": "inactive"}, {"molecule": "CCOC(=O)C(C)Oc1ccc(Oc2cnc3cc(Cl)ccc3n2)cc1", "note": "(stereo not given)", "Potency": "inactive"}, {"molecule": "COc1ccc(-c2coc3cc(O)cc(O)c3c2=O)cc1", "Potency": "inactive"}, {"molecule": "C=CCOC(=O)C(=C)C", "Potency": "inactive"}, {"molecule": "CCC(=O)O[C@H]1[C@H](O[C@@H]2[C@@H](C)[C@H](O[C@H]3C[C@@](C)(OC)[C@@H](O)[C@H](C)O3)[C@@H](C)C(=O)O[C@H](CC)[C@@](C)(O)[C@H](O)[C@@H](C)C(=O)[C@H](C)C[C@@]2(C)O)O[C@H](C)C[C@@H]1N(C)C", "Potency": "inactive"}, {"molecule": "Nc1ccc(N)c(Cl)c1", "Potency": "inactive"}, {"molecule": "c1ccc2c(c1)[nH]c1ccccc12", "Potency": "inactive"}, {"molecule": "C=C[C@H]1CN2CC[C@H]1C[C@@H]2[C@@H](O)c1ccnc2ccc(OC)cc12", "Potency": "inactive"}, {"molecule": "O=C1OC2(c3ccccc31)c1cc(I)c(O)c(I)c1Oc1c2cc(I)c(O)c1I", "Potency": "11.2 µM [fluorescent] (active) [middle of 4 runs]"}, {"molecule": "CC[C@]12CCCN3CCc4c(n(c5ccccc45)[C@@](O)(C(=O)OC)C1)[C@@H]32", "Potency": "inactive"}, {"molecule": "Oc1ccc(C(c2ccc(O)cc2)C(Cl)(Cl)Cl)cc1", "Potency": "inactive"}, {"molecule": "CN(Cc1cnc2nc(N)nc(N)c2n1)c1ccc(C(=O)N[C@@H](CCC(=O)O)C(=O)O)cc1", "Potency": "inactive"}, {"molecule": "C=C[C@H]1CN2CC[C@H]1C[C@H]2[C@H](O)c1ccnc2ccc(OC)cc12", "Potency": "inactive"}, {"molecule": "Cc1ccc(/C(=C\\CN2CCCC2)c2ccccn2)cc1", "Potency": "inactive"}, {"molecule": "ClC/C=C/CCl", "Potency": "inactive"}, {"molecule": "CC(=O)O[C@]1(C(C)=O)CC[C@H]2[C@@H]3C=C(Cl)C4=CC(=O)CC[C@]4(C)[C@H]3CC[C@@]21C", "Potency": "inactive"}, {"molecule": "CCCCCCOCCOCCO", "Potency": "inactive"}]}]}
